# Sampled rows, rich in hits. Any-hit rate of the full collection: about 12%.
# BAZ2B inh: BAZ2B (human) inhibition; Q9UIF8; AlphaScreen BAZ2B-H3K14Ac peptide displacement; Potency, µM (doses to about 114 µM), without a hit: at the top dose activity change, negative = inhibition, actives largely listed as inhibitors; actives 4.4% (n = 360,000); AID 504333; further: on the % scale 0 is the no-effect control and ±100 the full control effect; nearly all actives have a fitted effect of over 60% in size
#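 Compounds, titrated to a top concentration of 110 uM, were incubated 30 min at room temperature with preformed BAZ2B/acetyl-K14 H3 peptide complex (50 nM each). Proximity signal was measured by AlphaScreen after 20 min with beads.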
# Sfp inh: blocks B. subtilis Sfp PPTase activity; actives 3.5% (n = 310,000); Q9F4F7; Potency, µM, for inactives: largest response in the series, negative = inhibition, usual class: inhibitors; Biochemical Sfp PPTase activity, qHTS;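 further: the enzyme is Sfp with the accession as filed and its product quenches rhodamine fluorescence; 0% = enzyme reaction without inhibitor and -100% = no enzyme wells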
#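 Fluorescence-quenching assay: 15 nM Sfp-PPTase preincubated 15 min at room temperature with compound, then 5 uM rhodamine-CoA and 12.5 uM BHQ-2-labelled YbbR peptide added. Fluorescence (ex 525/em 598 nm) read at start and after 30 min; difference gives rate.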
# G9a inh: inhibitors of human histone lysine methyltransferase G9a. Potency, µM (highest dose often 102 µM), for the others: top-dose activity, negative = inhibition, usual class: inhibitors. G9a H3K9 monomethylation, AlphaScreen, 2 h. actives 8.8% (n = 350,000). AID 504332. Q96KQ7; further: on the % scale 0 is the no-effect control and ±100 the full control effect; nearly all actives have a fitted effect of over 75% in size
# Target sequence (Q96KQ7 913-1193 limits assumed): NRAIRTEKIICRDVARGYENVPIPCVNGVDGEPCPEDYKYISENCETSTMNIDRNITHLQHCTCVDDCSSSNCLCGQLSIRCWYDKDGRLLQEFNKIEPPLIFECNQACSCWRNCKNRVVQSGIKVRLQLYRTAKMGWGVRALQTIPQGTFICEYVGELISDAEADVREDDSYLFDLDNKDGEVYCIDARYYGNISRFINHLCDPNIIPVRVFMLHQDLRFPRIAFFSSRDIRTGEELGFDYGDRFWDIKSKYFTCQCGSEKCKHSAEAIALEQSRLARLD
#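 Enzyme 20 nM + cpd, 15 min RT; add b-H3K9 pep 500 nM / SAM 20 uM; 2 h RT; anti-H3K9me1 Ab 0.5 ug/mL + SA donor / anti-rabbit acceptor beads 20 ug/mL each, 10 min; AlphaScreen read.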
# JMJD2A Tudor: blocks the human JMJD2A Tudor domain; AlphaScreen JMJD2A-Tudor / H3K4me3 peptide binding; Potency, µM (series often up to 114 µM), inactives show at the top dose activity change, negative = inhibition, most hits filed as inhibitors; actives 4.4% (n = 390,000); AID 504339; further: on the % scale 0 is the no-effect control and ±100 the full control effect; nearly all actives have a fitted effect of over 50% in size
# HP1b chromo inh: blocks HP1-beta chromodomain binding to methylated histone tails. Potency, µM (highest dose often 114 µM), inactives show at the top dose activity change, negative = inhibition, hits mostly inhibitors. AlphaScreen HP1-beta / biotin-H3K9me3 peptide binding. actives 0.56% (n = 390,000). P83916. AID 540317; further: nearly all actives have a fitted effect of over 70% in size
# Target sequence (P83916 whole entry, looked up): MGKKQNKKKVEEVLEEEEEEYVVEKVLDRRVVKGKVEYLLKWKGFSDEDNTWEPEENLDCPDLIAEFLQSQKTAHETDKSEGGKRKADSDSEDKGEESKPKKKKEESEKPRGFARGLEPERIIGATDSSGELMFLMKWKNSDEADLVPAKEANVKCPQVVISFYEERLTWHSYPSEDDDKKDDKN
#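 HP1-beta protein (50 nM final) preincubated 30 min at room temperature with biotinylated H3(1-18)K9me3 peptide (50 nM) in PBS pH 7.4, 0.01% Tween-20, then compound added for 30 min. AlphaScreen streptavidin donor/nickel chelate acceptor beads (10 ug/mL final), 30 min dark, luminescence read.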
# Starred values were filed as active, the others as inactive; u = inconclusive; x = not tested or not shown; ! = not confirmed by another sample; [ ] = another dose, or the depositor's remark. The call rests on the fitted dose curve; in most records, active means well fitted curve in the direction sought with a large enough effect; inconclusive means small, poorly fitted or top-dose-only effect, or another doubt; inactive means no such curve, though single readings can be large; an effect the other way counts as inactive or inconclusive. Potency means the concentration at half of the fitted maximal effect.
SMILES,BAZ2B inh,Sfp inh,G9a inh,JMJD2A Tudor,HP1b chromo inh
COc1ccc(N(Cc2cc3ccc(C)cc3[nH]c2=O)C(=O)c2ccco2)cc1,12.3%,u,70.8µM*,-1.1%,34.2%
C#CCOCCOCCOCCNc1nc(N2CCN(C(=O)[C@H](C)n3cc(CCCN=C(N)N)nn3)CC2)nc(N2CCN(C(=O)[C@H](C)n3cc(CCCN=C(N)N)nn3)CC2)n1,-5.5%,8.3%,79.4µM*,-21.4%,48.3%
Cc1ccc(-c2nn(-c3ccccc3)cc2C2SCC(=O)N2Cc2ccccc2)o1 (centres undefined),u,22.4µM*,10µM*,u,u
CN(C)S(=O)(=O)c1ccc(C(=O)Oc2cc(=O)[nH]c3ccccc23)cc1,-2.3%,7.3%,70.8µM*,-13.6%,44.0%
O=C(O)c1ccc(/C=N/Nc2ccc(F)cc2F)cc1,-21.9%,7.1%,35.5µM*,-29.4%,5.9%
O=C(CCc1nnc(CCCCc2ccccc2)o1)NCCC1CCCCO1 (centres undefined),1.0%,7.6%,3.2%,-12.4%,37.8%
C=CCn1c(-c2cccnc2)n[nH]c1=S,-28.3%,11.8%,44.7µM*,20µM*,43.9%
Cc1ccc(-c2ccc3nnc(SCC(N)=O)n3n2)cc1,-11.0%,-0.5%,44.7µM*,2.4%,39.1%
C[n+]1ccccc1/C=N/O,-13.6%,11.2%,-32.7%[2.33 µM],35.5µM*!,59.5%
COc1ccccc1-c1nn(-c2ccccc2)cc1C(=O)NC1CC1,6.2%,x,14.3%[59 µM],-14.9%,28.5%
Cc1cc2c(ncn2C)c(NS(=O)(=O)c2ccccc2Cl)c1C,5.8%,-8.9%,u,-22.8%,4.8%
O=C1c2ccccc2C(=O)c2cc(N3CCCCC3)ccc21,x,x,x,12.6µM*,u
CCC1CCCCN1c1nc(-c2cccc(OC)c2O)nc2ccccc12 (centres undefined),u,-8.1%,39.8µM*,u,-24.9%
Cc1ccc(S(=O)(=O)c2nc(-c3ccccc3Cl)oc2N2CCCCCC2)cc1,u,x,7.08µM*,-33.2%,u
CC(=O)C1=C(C)NC2=C(C(=O)c3ccccc32)C1c1ccccc1 (centres undefined),u,3.4%,u,u,u
Oc1cc2cc(CCN3CCN(c4nsc5ccccc45)CC3)c(Cl)cc2[nH]1,x,-8.2%,u,x,x
Cc1ccc(N2C(N)=C(C#N)C(c3cccs3)C3=C2CC(C)(C)CC3=O)cc1 (centres undefined),-36.6%,-25.0%,u,u,1.9%
CCCCNCc1cccn1-c1ccccc1,70.8µM*,-24.0%,u,5.01µM*,u
Cc1cccc(-n2cc(-c3ccc([N+](=O)[O-])cc3)[nH]c2=S)c1,-17.2%,-10.4%,-49.6%,-14.3%,12.9%
c1ccc2cc(N3CCCCC3)ccc2c1,x,x,x,-30.3%,27.9%[57 µM]
O=C(OCC(=O)c1c[nH]c2ccccc12)c1ccc([N+](=O)[O-])s1,u,2.3%,44.7µM*,u,u
c1ccc(-c2csc(Nc3cccnc3)n2)nc1,u,u,u,u,29.4%
N#CCSc1ccccc1NC(=O)CN1C(=O)C2CC=CCC2C1=O (centres undefined),10.9%,x,44.7µM*,-15.7%,9.6%
Cc1ccc(S(=O)(=O)Nc2ccc(Cl)cc2)cc1NC(=O)Cn1cnc2c1c(=O)n(C)c(=O)n2C,0.2%,-0.7%,-1.7%[59 µM],-17.1%,3.8%
O=C(Cn1cc2c(n1)CCCCC2)NC1CCCCCC1,-5.9%,0.2%,12.1%,u,3.1%
CCc1cc[n+](C2=C([O-])c3ccccc3C(=O)/C2=N\S(=O)(=O)c2cccs2)cc1,u,11.1%,u,79.4µM*,u
COc1cccc(OC)c1C(=O)Nc1cccc(-c2ccc(N3CCOCC3)nn2)c1,13.3%,x,-3.4%,-12.8%,33.1%

# Compound activity as filed in PubChem.
